Results published in article PMC7862700, “An all-to-all approach to the identification of sequence-specific readers for epigenetic DNA modifications on cytosine”.

Key:
Assay in all cases: DAPPL (digital affinity profiling via proximity ligation, sequencing); 10 mM Tris-HCl pH 7.5, 50 mM NaCl, 1 mM DTT, 4% glycerol, room temperature, 30 min; GST-TFs on glutathione beads, 16-mer random dsDNA library, 0.1% formaldehyde crosslink after washing; high values mean tight binding
[1] = molecular target: T1, FEV (Homo sapiens, UniProt Q99581 1-238); conditions: protein: recombinant; tags: N-terminal GST; dsDNA, one strand shown
T1 sequence: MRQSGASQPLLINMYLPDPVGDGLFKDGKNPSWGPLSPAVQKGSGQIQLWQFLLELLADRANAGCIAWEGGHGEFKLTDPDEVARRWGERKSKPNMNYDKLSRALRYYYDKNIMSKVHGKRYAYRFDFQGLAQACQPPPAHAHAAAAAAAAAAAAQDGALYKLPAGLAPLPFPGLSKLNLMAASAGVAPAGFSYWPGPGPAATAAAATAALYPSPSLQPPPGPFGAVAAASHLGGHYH
How it was run: (§1)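 Beads coated with glutathione captured GST-fused human transcription factors that had been expressed in yeast, and the factors were then given DNA barcodes and pooled with a tag-only sample. The pools were incubated with 200 nmole of a random double-stranded 16-mer DNA library in Tris/NaCl/DTT/glycerol buffer for 30 min at room temperature, washed, crosslinked with 0.1% formaldehyde and proximity-ligated with BsaI/T4 ligase at 37 °C for 1 h. PCR amplification and Illumina NextSeq500 sequencing came last. Binding signal is each hexamer's read frequency for a factor divided by its frequency for the tag-only sample.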

[2] = molecular target: ETV5 (Homo sapiens, UniProt P41161 1-510); conditions: protein: recombinant; tags: N-terminal GST; dsDNA, one strand shown
Chain of ETV5 (P41161 whole entry): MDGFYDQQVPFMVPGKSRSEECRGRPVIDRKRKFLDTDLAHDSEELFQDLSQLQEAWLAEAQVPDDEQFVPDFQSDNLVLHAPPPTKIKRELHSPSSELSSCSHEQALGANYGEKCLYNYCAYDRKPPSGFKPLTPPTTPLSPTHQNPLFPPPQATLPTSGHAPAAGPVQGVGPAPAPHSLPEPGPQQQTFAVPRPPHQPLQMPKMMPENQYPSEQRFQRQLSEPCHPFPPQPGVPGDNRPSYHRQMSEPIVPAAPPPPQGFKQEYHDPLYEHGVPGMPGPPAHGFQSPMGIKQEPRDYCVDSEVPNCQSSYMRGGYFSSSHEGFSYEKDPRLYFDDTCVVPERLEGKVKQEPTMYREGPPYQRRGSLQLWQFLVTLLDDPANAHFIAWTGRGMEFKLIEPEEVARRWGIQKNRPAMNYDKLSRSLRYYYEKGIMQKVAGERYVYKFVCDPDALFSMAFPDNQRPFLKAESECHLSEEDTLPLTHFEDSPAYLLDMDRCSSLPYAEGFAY
How it was run: as §1

[3] = molecular target: HSF1 (Homo sapiens, UniProt Q00613 1-529); conditions: protein: recombinant; tags: N-terminal GST; chain copies: 3; dsDNA, one strand shown
Chain of HSF1 (Q00613 whole entry): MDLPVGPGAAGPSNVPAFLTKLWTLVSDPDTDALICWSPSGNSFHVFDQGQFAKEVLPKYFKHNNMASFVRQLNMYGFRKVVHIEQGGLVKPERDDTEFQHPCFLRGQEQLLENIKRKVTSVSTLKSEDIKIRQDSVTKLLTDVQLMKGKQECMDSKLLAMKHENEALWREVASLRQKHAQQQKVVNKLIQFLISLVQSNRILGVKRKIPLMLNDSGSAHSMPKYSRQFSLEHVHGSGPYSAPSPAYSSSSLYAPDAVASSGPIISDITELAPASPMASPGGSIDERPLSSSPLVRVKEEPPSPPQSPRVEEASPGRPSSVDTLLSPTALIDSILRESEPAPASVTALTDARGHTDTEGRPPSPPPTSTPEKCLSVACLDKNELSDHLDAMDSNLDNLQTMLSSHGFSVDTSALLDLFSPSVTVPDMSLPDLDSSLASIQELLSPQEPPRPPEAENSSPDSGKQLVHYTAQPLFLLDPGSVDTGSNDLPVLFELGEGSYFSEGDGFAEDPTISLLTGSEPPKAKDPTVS
How it was run: as §1

[4] = molecular target: T2, SPIC (Homo sapiens, UniProt Q8N5J4 1-248); conditions: protein: recombinant; tags: N-terminal GST; dsDNA, one strand shown
T2 sequence: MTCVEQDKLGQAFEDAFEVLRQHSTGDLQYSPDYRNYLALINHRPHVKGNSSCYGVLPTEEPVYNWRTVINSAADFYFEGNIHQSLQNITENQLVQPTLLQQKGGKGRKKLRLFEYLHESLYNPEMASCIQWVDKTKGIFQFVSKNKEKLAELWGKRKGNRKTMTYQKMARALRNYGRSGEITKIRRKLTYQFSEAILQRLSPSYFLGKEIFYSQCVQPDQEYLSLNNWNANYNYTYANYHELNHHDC
How it was run: as §1

[5] = molecular target: ELF4 (Homo sapiens, UniProt Q99607 1-663); conditions: protein: recombinant; tags: N-terminal GST; dsDNA, one strand shown
Chain of ELF4 (Q99607 whole entry): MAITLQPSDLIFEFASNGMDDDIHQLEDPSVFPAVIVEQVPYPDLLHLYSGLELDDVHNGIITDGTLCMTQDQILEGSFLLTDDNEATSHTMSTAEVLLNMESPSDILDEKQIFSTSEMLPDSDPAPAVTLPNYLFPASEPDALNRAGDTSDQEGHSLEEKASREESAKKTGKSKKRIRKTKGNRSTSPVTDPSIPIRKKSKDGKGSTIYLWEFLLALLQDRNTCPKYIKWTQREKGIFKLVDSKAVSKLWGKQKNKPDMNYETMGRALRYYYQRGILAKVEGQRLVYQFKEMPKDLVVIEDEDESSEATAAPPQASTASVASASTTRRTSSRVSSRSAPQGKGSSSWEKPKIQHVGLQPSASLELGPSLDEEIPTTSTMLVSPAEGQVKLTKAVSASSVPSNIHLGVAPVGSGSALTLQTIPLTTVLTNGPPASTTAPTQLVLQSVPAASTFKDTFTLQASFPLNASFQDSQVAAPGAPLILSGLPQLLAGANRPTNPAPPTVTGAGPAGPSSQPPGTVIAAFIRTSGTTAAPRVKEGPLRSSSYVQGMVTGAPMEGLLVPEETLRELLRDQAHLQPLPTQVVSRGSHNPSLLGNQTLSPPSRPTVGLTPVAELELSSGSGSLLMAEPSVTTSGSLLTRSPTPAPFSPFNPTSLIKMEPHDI
How it was run: as §1

[6] = molecular target: T3, ELK4 (Homo sapiens, UniProt P28324-2 1-405); conditions: protein: recombinant; tags: N-terminal GST; dsDNA, one strand shown
T3 sequence: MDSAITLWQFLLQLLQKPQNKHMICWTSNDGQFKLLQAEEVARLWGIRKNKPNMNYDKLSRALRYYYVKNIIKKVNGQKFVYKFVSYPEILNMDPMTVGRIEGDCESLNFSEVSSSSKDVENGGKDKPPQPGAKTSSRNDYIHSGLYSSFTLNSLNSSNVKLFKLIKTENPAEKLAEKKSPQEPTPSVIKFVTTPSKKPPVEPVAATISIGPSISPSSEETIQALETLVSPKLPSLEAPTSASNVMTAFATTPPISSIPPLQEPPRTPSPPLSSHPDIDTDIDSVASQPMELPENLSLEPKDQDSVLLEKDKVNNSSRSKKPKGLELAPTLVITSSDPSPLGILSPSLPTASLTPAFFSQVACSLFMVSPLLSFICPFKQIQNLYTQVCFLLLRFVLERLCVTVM
How it was run: as §1

[7] = molecular target: T4, ETV2 (Homo sapiens, UniProt O00321 1-342); conditions: protein: recombinant; tags: N-terminal GST; dsDNA, one strand shown
T4 sequence: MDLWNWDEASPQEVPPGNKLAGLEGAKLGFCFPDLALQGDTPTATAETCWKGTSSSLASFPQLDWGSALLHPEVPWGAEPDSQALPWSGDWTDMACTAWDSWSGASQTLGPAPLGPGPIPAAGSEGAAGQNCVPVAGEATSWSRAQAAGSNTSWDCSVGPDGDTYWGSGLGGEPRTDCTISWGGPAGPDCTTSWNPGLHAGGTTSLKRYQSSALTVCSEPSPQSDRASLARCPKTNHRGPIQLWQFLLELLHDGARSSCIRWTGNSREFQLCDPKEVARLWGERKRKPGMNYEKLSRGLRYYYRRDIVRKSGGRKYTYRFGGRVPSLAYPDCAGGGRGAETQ
How it was run: as §1

[8] = molecular target: T5, ELF3 (Homo sapiens, UniProt P78545 1-371); conditions: protein: recombinant; tags: N-terminal GST; dsDNA, one strand shown
T5 sequence: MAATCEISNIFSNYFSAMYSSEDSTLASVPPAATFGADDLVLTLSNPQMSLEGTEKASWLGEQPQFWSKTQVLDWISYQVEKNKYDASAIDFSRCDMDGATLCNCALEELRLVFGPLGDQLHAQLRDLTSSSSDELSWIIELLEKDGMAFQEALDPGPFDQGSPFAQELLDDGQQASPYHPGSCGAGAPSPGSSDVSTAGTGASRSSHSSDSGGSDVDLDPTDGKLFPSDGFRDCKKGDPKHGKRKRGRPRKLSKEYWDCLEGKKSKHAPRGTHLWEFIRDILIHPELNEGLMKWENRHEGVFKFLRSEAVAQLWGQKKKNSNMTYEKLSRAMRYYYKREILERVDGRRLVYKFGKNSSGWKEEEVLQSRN
How it was run: as §1

[9] = molecular target: CRX (Homo sapiens, UniProt O43186 1-299); conditions: protein: recombinant; tags: N-terminal GST; dsDNA, one strand shown
Chain of CRX (O43186 whole entry): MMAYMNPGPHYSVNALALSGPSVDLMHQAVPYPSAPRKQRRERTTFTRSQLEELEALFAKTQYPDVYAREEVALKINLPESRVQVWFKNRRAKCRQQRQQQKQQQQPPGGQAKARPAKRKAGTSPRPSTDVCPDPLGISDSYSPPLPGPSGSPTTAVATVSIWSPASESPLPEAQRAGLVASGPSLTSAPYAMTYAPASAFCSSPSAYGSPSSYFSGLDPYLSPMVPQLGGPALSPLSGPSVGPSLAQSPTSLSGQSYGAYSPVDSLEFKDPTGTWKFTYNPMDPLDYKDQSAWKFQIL
How it was run: as §1

[10] = molecular target: ETV1 (Homo sapiens, UniProt P50549 1-477); conditions: protein: recombinant; tags: N-terminal GST; dsDNA, one strand shown
Chain of ETV1 (P50549 whole entry): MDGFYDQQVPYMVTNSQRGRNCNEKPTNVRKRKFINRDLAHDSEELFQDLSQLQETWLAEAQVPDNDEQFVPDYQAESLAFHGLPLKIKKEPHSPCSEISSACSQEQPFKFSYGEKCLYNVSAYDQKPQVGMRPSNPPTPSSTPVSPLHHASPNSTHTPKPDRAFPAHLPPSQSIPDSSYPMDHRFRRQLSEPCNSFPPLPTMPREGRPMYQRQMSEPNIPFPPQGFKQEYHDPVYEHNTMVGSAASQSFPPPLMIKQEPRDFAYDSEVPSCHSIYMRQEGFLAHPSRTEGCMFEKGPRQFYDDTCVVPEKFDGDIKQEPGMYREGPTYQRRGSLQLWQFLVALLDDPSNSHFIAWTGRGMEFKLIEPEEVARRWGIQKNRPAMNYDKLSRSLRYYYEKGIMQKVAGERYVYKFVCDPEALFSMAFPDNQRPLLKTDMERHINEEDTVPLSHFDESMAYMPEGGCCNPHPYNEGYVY
How it was run: as §1

[11] = molecular target: T6, ERF (Homo sapiens, UniProt P50548 1-548); conditions: protein: recombinant; tags: N-terminal GST; dsDNA, one strand shown
T6 sequence: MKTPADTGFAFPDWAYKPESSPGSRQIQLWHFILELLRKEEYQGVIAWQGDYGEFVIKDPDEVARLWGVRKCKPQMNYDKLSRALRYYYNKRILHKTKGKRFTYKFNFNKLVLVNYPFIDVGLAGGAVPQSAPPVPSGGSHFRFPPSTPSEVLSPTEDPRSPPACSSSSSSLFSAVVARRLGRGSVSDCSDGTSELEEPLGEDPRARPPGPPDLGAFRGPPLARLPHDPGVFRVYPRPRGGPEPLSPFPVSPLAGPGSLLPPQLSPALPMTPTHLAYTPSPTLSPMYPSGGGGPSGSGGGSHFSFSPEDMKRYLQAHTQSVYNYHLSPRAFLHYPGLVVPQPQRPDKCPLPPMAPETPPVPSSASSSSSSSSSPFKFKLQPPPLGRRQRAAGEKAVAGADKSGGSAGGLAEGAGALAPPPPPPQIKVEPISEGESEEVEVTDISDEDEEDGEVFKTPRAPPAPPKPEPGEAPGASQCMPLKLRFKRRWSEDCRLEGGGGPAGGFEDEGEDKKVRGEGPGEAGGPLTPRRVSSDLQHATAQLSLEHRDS
How it was run: as §1

[12] = molecular target: T7, ETV3L (Homo sapiens, UniProt Q6ZN32 1-361); conditions: protein: recombinant; tags: N-terminal GST; dsDNA, one strand shown
T7 sequence: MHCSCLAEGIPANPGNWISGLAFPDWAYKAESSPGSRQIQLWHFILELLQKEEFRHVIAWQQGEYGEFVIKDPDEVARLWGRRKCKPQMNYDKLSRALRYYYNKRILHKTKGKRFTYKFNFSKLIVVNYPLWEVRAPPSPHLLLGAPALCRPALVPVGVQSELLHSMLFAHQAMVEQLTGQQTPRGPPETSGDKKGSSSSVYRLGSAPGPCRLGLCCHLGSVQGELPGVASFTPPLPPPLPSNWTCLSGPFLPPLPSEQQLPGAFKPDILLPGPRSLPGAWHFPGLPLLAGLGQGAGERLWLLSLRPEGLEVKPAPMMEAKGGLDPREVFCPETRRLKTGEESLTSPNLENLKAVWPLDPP
How it was run: as §1

[13] = molecular target: T8, ETS2 (Homo sapiens, UniProt P15036 1-469); conditions: protein: recombinant; tags: N-terminal GST; dsDNA, one strand shown
T8 sequence: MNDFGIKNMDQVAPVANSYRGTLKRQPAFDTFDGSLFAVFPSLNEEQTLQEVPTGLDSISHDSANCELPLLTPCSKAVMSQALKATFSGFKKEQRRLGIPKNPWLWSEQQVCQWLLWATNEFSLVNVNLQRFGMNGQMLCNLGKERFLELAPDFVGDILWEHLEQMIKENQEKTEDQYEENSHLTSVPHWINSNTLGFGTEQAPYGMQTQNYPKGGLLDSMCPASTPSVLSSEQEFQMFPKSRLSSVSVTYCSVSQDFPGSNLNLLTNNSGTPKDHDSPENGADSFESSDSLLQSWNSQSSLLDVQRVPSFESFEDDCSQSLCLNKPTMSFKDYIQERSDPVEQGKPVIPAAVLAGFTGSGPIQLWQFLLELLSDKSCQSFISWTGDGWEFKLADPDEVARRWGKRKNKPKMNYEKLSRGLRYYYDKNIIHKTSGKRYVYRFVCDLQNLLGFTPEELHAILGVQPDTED
How it was run: as §1

[14] = molecular target: T9, SPDEF (Homo sapiens, UniProt O95238 1-335); conditions: protein: recombinant; tags: N-terminal GST; dsDNA, one strand shown
T9 sequence: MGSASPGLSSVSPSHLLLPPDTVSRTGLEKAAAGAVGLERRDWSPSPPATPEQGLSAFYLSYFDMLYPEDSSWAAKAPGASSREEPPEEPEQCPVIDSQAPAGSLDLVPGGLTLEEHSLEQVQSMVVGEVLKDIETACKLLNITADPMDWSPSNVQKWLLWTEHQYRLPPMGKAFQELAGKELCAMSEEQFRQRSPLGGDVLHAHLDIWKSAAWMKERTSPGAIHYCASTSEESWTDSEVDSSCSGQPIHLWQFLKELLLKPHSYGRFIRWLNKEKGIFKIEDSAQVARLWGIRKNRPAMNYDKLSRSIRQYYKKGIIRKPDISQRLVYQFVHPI
How it was run: as §1

[15] = molecular target: T10, ETV7 (Homo sapiens, UniProt Q9Y603 1-341); conditions: protein: recombinant; tags: N-terminal GST; dsDNA, one strand shown
T10 sequence: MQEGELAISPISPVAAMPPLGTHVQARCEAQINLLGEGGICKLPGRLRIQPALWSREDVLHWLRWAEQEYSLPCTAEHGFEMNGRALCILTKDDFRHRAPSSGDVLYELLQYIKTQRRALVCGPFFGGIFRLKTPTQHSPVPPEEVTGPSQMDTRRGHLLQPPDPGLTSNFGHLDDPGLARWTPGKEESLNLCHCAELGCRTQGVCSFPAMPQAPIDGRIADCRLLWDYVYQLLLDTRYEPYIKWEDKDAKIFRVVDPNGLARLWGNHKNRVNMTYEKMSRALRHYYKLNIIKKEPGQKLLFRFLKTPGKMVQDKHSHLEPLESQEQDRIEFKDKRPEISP
How it was run: as §1

[16] = molecular target: T11, ELF5 (Homo sapiens, UniProt Q9UKW6-2 1-255); conditions: protein: recombinant; tags: N-terminal GST; dsDNA, one strand shown
T11 sequence: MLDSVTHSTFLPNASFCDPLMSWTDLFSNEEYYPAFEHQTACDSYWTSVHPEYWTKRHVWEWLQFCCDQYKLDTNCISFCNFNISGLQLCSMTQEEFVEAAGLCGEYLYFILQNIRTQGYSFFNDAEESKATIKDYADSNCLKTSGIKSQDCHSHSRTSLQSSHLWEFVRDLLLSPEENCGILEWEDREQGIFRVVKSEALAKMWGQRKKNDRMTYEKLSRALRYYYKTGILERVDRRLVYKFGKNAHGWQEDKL
How it was run: as §1

[17] = molecular target: T12, ETV3 (Homo sapiens, UniProt P41162-2 1-143); conditions: protein: recombinant; tags: N-terminal GST; dsDNA, one strand shown
T12 sequence: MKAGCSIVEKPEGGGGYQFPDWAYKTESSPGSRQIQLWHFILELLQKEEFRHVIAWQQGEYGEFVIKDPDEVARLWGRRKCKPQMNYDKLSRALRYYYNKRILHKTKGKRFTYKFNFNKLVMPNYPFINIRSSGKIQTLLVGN
How it was run: as §1

[18] = molecular target: ETV6 (Homo sapiens, UniProt P41212 1-452); conditions: protein: recombinant; tags: N-terminal GST; dsDNA, one strand shown
Chain of ETV6 (P41212 whole entry): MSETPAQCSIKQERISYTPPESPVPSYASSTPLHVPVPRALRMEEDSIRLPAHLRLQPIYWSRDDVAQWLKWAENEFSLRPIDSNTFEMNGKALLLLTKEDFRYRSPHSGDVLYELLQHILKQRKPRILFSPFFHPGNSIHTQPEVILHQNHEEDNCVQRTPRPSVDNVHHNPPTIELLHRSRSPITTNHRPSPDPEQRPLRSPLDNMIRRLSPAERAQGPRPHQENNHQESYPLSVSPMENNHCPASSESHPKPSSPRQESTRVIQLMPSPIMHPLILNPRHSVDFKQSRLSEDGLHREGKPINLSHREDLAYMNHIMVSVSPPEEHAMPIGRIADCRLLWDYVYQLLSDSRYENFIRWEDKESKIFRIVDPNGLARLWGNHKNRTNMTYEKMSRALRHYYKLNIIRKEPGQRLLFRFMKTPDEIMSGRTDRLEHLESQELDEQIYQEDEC
How it was run: as §1

Sequence: TGGGCT
- binding signal [1]: 1.35 fold enrichment (6-mer frequency, TF over GST control)
- binding signal [2]: 1.4 fold enrichment (6-mer frequency, TF over GST control)
- binding signal [3]: 1.19 fold enrichment (6-mer frequency, TF over GST control)
- binding signal [4]: 1.28 fold enrichment (6-mer frequency, TF over GST control)
- binding signal [5]: 1.36 fold enrichment (6-mer frequency, TF over GST control)
- binding signal [6]: 1.29 fold enrichment (6-mer frequency, TF over GST control)
- binding signal [7]: 1.26 fold enrichment (6-mer frequency, TF over GST control)
- binding signal [8]: 1.4 fold enrichment (6-mer frequency, TF over GST control)
- binding signal [9]: 1.3 fold enrichment (6-mer frequency, TF over GST control)
- binding signal [10]: 1.42 fold enrichment (6-mer frequency, TF over GST control)
- binding signal [11]: 1.27 fold enrichment (6-mer frequency, TF over GST control)
- binding signal [12]: 1.45 fold enrichment (6-mer frequency, TF over GST control)
- binding signal [13]: 1.5 fold enrichment (6-mer frequency, TF over GST control)
- binding signal [14]: 1.28 fold enrichment (6-mer frequency, TF over GST control)
- binding signal [15]: 1.49 fold enrichment (6-mer frequency, TF over GST control)
- binding signal [16]: 1.32 fold enrichment (6-mer frequency, TF over GST control)
- binding signal [17]: 1.41 fold enrichment (6-mer frequency, TF over GST control)
- binding signal [18]: 1.32 fold enrichment (6-mer frequency, TF over GST control)
